Test results reported in PubChem BioAssay (Tox21).
Unmarked numbers belong to inactive results. Inconclusive results are not listed. Entries that show only a call come without a potency. Calls of active or inactive are those of the source. Calls follow the shape of the dose curve; as a rule, active = well fitted curve in the direction sought with a large enough effect in the repeat runs; inconclusive = weak or mixed curves; inactive = no such curve, though single readings can be large; an effect the other way counts as inactive or inconclusive.

Columns and labels:
[1] = qHTS RealTime-Glo MT Cell Viability Assay in HepG2 cells - 24 hour (AID 1224867); also: nearly all actives have a fitted effect of over 50% in size
Summary of the method: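 Cell number in HepG2 cultures estimated from NanoLuc luminescence generated by metabolic reduction of a prosubstrate by living cells. The homogeneous, nonlytic format allowed repeated reads at 0, 8, 16, 24, 32 and 40 h of compound exposure.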

[2] = qHTS RealTime-Glo MT Cell Viability Assay in HEK293 cells - 32 hour (AID 1224868); also: top concentration of the series differs between compounds; nearly all actives have a fitted effect of over 50% in size
Summary of the method: (§1)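 Homogeneous bioluminescent viability format in HEK293 cells (600 cells/well). Following 5 h at 37 C/5% CO2, 23 nL compound was pintooled; the signal was measured repeatedly during 40 h incubation.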

[3] = A CellTox Green Cytotoxicity Assay to monitor cytotoxicity in HEK293 cells - 0 hour (AID 1224869); also: nearly all actives have a fitted effect of over 50% in size; also: potency is read from the fitted curve at half-maximal effect
Summary of the method: (§2)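 Real-time, in one plate: 600 HEK293 cells/well with dead-cell DNA dye, pinned compound after 5 h, 37 C incubation over 40 h; viable cells give no appreciable fluorescence.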

[4] = qHTS RealTime-Glo MT Cell Viability Assay in HepG2 cells - 40 hour (AID 1224870); also: nearly all actives have a fitted effect of over 50% in size
Summary of the method: (§3)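 Real-time viability: cells seeded at 600 per well together with NanoLuc and cell-permeant prosubstrate, compounds added after 5 h incubation. Luminescence tracked at 0, 8, 16, 24, 32 and 40 h of exposure.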

[5] = A CellTox Green Cytotoxicity Assay to monitor cytotoxicity in HEK293 cells - 40 hour (AID 1224871); also: nearly all actives have a fitted effect of over 45% in size; also: potency is read from the fitted curve at half-maximal effect
Summary of the method: as §2

[6] = qHTS RealTime-Glo MT Cell Viability Assay in HEK293 cells - 16 hour (AID 1224872)
Summary of the method: as §1

[7] = qHTS RealTime-Glo MT Cell Viability Assay in HepG2 cells - 8 hour (AID 1224873); also: nearly all actives have a fitted effect of over 55% in size
Summary of the method: as §3

[8] = qHTS RealTime-Glo MT Cell Viability Assay in HEK293 cells - 40 hour (AID 1224874); conditions: RealTime-Glo luminescence; max response: hits give low values; also: nearly all actives have a fitted effect of over 50% in size
Summary of the method: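 Kinetic, non-lysing viability readout. Seed HEK293 (600/well) with reagent, incubate 5 h at 37 C/5% CO2, pin 23 nL compound in DMSO, incubate at 37 C, read luminescence at 0, 8, 16, 24, 32, 40 h.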

[9] = A CellTox Green Cytotoxicity Assay to monitor cytotoxicity in HEK293 cells - 24 hour (AID 1224875); also: nearly all actives have a fitted effect of over 45% in size; also: potency is read from the fitted curve at half-maximal effect; as to activity change: series mostly up to about 77 µM
Summary of the method: as §2

[10] = A CellTox Green Cytotoxicity Assay to monitor cytotoxicity in HepG2 cells - 16 hour (AID 1224876); also: nearly all actives have a fitted effect of over 45% in size; also: potency is read from the fitted curve at half-maximal effect
Summary of the method: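 Cytotoxicity was tracked as dead-cell DNA fluorescence in HepG2 cells treated with test compounds at 37 C; each time-point value comes from one kinetic series spanning 0, 8, 16, 24, 32 and 40 h.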

Structure (SMILES)	outcome [1]	Potency [2]	Potency [3]	outcome [4]	Potency [5]	Potency [6]	outcome [7]	max response [8]	Potency [9]	Potency [10]	activity change, negative = cytotoxicity [1]	activity change, negative = cytotoxic [2]	cytotoxicity [3]	activity change, negative = cytotoxic [4]	cytotoxicity increase [5]	activity change, negative = cytotoxicity [6]	viability change, negative = cytotoxic [7]	activity change [9]	cytotoxicity increase [10]
Cc1ccccc1OCC1CO1 (stereo not given)	inactive	inactive	inactive	inactive	inactive	inactive	inactive	-1.66%	inactive	inactive									
C[C@H](CCC(=O)O)[C@H]1CC[C@H]2[C@@H]3[C@H](O)C[C@@H]4C[C@H](O)CC[C@]4(C)[C@H]3C[C@H](O)[C@]12C	inactive	inactive	inactive	inactive	inactive	inactive	inactive	-1.02%	inactive	inactive									
C=CCOc1c(Br)cc(C(C)(C)c2cc(Br)c(OCC=C)c(Br)c2)cc1Br	inactive	inactive	inactive	inactive	inactive	inactive	inactive	14.4%	inactive	inactive									
C=CCCCCCCCCCCC								6.19%			0.824% [at 6.97 µM]	7.22% [at 6.97 µM]	3.23% [at 6.97 µM]	-0.414% [at 6.97 µM]	0.236% [at 6.97 µM]	6.31% [at 6.97 µM]	1.47% [at 6.97 µM]	-0.54% [at 6.97 µM, hits give high values]	-0.067% [at 6.97 µM]
C[N+](C)(C)CC(O)CCl (stereo not given)	inactive	inactive	inactive	inactive	inactive	inactive	inactive	-4.6%	inactive	inactive									
CCNC(=O)/C=C/c1cccc(Br)c1	inactive	inactive	inactive	inactive	inactive	inactive	inactive	1.9%	inactive	inactive									
CCOC(=O)OCC/C(SC(=O)OCC)=C(\C)N(C=O)Cc1cnc(C)nc1N	inactive	inactive	inactive	inactive	inactive	inactive	inactive	4.82%	inactive	inactive									
CCCCCCCCCCCCCCCCI								-10.6%			-1.23% [at 15.8 µM]	-10.5% [at 15.8 µM]	0.206% [at 15.8 µM]	17.3% [at 15.8 µM]	-8.08% [at 15.8 µM]	-6.59% [at 15.8 µM]	-19.7% [at 15.8 µM]	-5.96% [at 15.8 µM, hits give high values]	-9.76% [at 15.8 µM]
NS(=O)(=O)c1cc2c(cc1Cl)NC(C(Cl)Cl)NS2(=O)=O (stereo not given)	inactive	inactive	inactive	inactive	inactive	inactive	inactive	2.25%	inactive	inactive									
Nc1cc(C(=O)O)ccc1Cl	inactive	inactive	inactive	inactive	inactive	inactive	inactive	6.48%	inactive	inactive									
O=C1OC(=O)c2ccccc21	inactive	inactive	inactive	inactive	inactive	inactive	inactive	-12.4%	inactive	inactive									
C=CC(C)(O)CC/C=C(\C)CC (stereo not given)	inactive	inactive	inactive	inactive	inactive	inactive	inactive	5.46%	inactive	inactive									
O=C(O)c1ccccc1C(=O)OCc1ccccc1	inactive	inactive	inactive	inactive	inactive	inactive	inactive	3.76%	inactive	inactive									
CC(C)COC(=O)CCCCC(=O)OCC(C)C	inactive	inactive	inactive	inactive	inactive	inactive	inactive	-8.63%	inactive	inactive									
CCC(=O)OCCC(C)CCC=C(C)C (stereo not given)	inactive	inactive	inactive	inactive	inactive	inactive	inactive	-5.38%	inactive	inactive									
C/C=C(\C)C(=O)OCC/C=C\CC	inactive	inactive	inactive	inactive	inactive	inactive	inactive	2.25%	inactive	inactive									
CCCCCCCCCCCCCC(=O)OC	inactive	inactive	inactive	inactive	inactive	inactive	inactive	12.2%	inactive	inactive									
O=C(O)CCNC(=O)c1ccccc1	inactive	inactive	inactive	inactive	inactive	inactive	inactive	-0.231%	inactive	inactive									
COCCOCCOCCOC	inactive	inactive	inactive	inactive	inactive	inactive	inactive	2.64%	inactive	inactive									
C=C[C@@H](C)CCC=C(C)C	inactive	inactive	inactive	inactive	inactive	inactive	inactive	9.85%	inactive	inactive									
CC(=O)OC(C)(C)Cc1ccccc1	inactive	inactive	inactive	inactive	inactive	inactive	inactive	6.53%	inactive	inactive									
CC(C)C(=O)c1ccccc1	inactive	inactive	inactive	inactive	inactive	inactive	inactive	-17.8%	inactive	inactive									

Structure (SMILES)	outcome [1]	Potency [2]	Potency [3]	outcome [4]	Potency [5]	Potency [6]	outcome [7]	max response [8]	Potency [9]	Potency [10]	activity change, negative = cytotoxicity [1]	activity change, negative = cytotoxic [2]	cytotoxicity [3]	activity change, negative = cytotoxic [4]	cytotoxicity increase [5]	activity change, negative = cytotoxicity [6]	viability change, negative = cytotoxic [7]	activity change [9]	cytotoxicity increase [10]
Cc1ncc([N+](=O)[O-])n1CC(O)CCl (stereo not given)	inactive	inactive	inactive	inactive	inactive	inactive	inactive	3.64%	inactive	inactive									
CC1=CC[C@H](CC=O)C1(C)C	inactive	inactive	inactive	inactive	inactive	inactive	inactive	1.6%	inactive	inactive									
CNCc1ccccc1	inactive	inactive	inactive	inactive	inactive	inactive	inactive	-3.32%	inactive	inactive									
O=C1NC2NC(=O)NC2N1 (stereo not given)	inactive	inactive	inactive	inactive	inactive	inactive	inactive	1.34%	inactive	inactive									
O=S(=O)(O)SSS(=O)(=O)O	inactive	inactive	inactive	inactive	inactive	inactive	inactive	4.41%	inactive	inactive									
CC(=O)/C=C/c1ccco1	inactive	inactive	inactive	inactive	inactive	inactive	inactive	7.79%	inactive	inactive									
Cn1c(=O)c2c(ncn2CC2OCCO2)n(C)c1=O	inactive	inactive	inactive	inactive	inactive	inactive	inactive	7.08%	inactive	inactive									
Cc1cc(O)c2c(c1)C(=O)c1cccc(O)c1C2=O	inactive	inactive	inactive	inactive	inactive	inactive	inactive	3.33%	inactive	inactive									
CCOC(=O)C(C)(C)C	inactive	inactive	inactive	inactive	inactive	inactive	inactive	-0.816%	inactive	inactive									
Nc1c(NC/C=C\COc2cc(CN3CCCCC3)ccn2)c(=O)c1=O								-0.39%			1.59% [at 15.8 µM]	2.38% [at 15.8 µM]	-1.89% [at 15.8 µM]	1.19% [at 15.8 µM]	6.78% [at 15.8 µM]	2.61% [at 15.8 µM]	6.05% [at 15.8 µM]	3.31% [at 15.8 µM, hits give high values]	-12.5% [at 15.8 µM]
C=COCCOCCOC=C	inactive	inactive	inactive	inactive	inactive	inactive		-1.05%	inactive	inactive									
Cc1oc(=O)oc1CN1CCN(c2cc3c(cc2F)c(=O)c(C(=O)O)c2n3C(C)S2)CC1 (stereo not given)	inactive	inactive	inactive	inactive	inactive	inactive		5.9%	inactive										
CCN(CCO)c1cccc(C)c1	inactive	inactive	inactive	inactive	inactive	inactive		6.86%	inactive	inactive									
NCCc1ccn[nH]1	inactive	inactive	inactive	inactive	inactive	inactive	inactive	6.3%	inactive	inactive									
Nc1nc(=O)n([C@@H]2O[C@H](CO)[C@@H](O)[C@@H]2F)cc1I	inactive	inactive	inactive	inactive	inactive	inactive		3.93%	inactive	inactive									
CCCCC(=O)N(C)C	inactive	inactive	inactive	inactive	inactive	inactive		1.13%	inactive	inactive									
O=C(/C=C/c1ccccc1)NCCO	inactive	inactive	9.52 µM (active)	inactive	7.56 µM (active)	inactive	inactive	-3.72%	6.01 µM (active)	9.52 µM (active)									
NC(Cc1c[nH]c2ccccc12)C(=O)O (stereo not given)	inactive	inactive	inactive	inactive	inactive	inactive		13.4%	inactive	inactive									
CCCCOC(=O)C(=O)OCCCC	inactive	inactive	inactive	inactive	inactive	inactive	inactive	0.934%	inactive	inactive									
O=S(=O)(O)CCO	inactive	inactive	inactive	inactive	inactive	inactive		-10.5%	inactive	inactive									
CCN(Cc1cccc(S(=O)(=O)O)c1)c1ccccc1	inactive	inactive	inactive	inactive	inactive	inactive		0.413%	inactive	inactive									
O=C(O)Cc1cccc(-c2cc(CCCCCCc3ccc(O[C@H]4O[C@H](CO)[C@@H](O)[C@H](O)[C@@H]4O)c(-c4cccc(CC(=O)O)c4)c3)ccc2O[C@H]2O[C@H](CO)[C@@H](O)[C@H](O)[C@@H]2O)c1								-2.4%			2.07% [at 0.29 µM]	4.81% [at 0.29 µM]	3% [at 0.29 µM]	-21.2% [at 0.29 µM]	-17.8% [at 0.29 µM]	3.33% [at 0.29 µM]		-8.86% [at 0.29 µM, hits give high values]	15.1% [at 0.29 µM]
